# S-ASM inh = Inhibitors of Secretory Acid Sphingomyelinase (S-ASM): qHTS; AID 504937, 2011; placental ASM, HMU-PC fluorogenic substrate, 60 min; Sphingomyelin phosphodiesterase (Homo sapiens), P17405; Potency, µM (titrated, usually from 57.5 µM), inactives show at the top dose activity change, negative = inhibition, usual class: inhibitors; 340,000 compounds, 0.006% hits; note: potency is the fitted concentration of half-maximal effect
# Target sequence (P17405 47-631 limits assumed): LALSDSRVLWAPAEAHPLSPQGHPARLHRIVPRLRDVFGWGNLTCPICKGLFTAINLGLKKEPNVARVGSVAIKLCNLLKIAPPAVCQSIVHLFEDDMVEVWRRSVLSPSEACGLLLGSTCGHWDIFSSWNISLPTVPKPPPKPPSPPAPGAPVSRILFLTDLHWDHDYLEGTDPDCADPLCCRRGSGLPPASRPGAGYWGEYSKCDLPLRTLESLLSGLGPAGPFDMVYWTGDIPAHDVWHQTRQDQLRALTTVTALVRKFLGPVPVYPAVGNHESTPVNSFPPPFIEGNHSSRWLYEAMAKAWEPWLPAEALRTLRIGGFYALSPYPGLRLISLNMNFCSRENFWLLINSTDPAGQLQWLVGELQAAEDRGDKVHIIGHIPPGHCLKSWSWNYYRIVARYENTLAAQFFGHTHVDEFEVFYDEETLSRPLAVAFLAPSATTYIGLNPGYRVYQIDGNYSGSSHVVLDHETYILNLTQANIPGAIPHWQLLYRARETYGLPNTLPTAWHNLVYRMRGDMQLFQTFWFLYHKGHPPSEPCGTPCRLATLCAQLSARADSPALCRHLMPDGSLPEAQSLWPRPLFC
#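 Fluorescence read-out (Ex 386 nm, Em 447 nm) after stopping the reaction at pH 10. Enzyme: ASM from human placenta; substrate HMU-PC0, 9 uM final; 60 min, 37 °C. Compound preincubation 10 min, ambient temperature.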
# IL-1B inflam inh = qHTS for Inhibitors of Inflammasome Signaling: IL-1-beta AlphaLISA Primary Screen | 360,000 compounds, 4.7% hits | THP-1 LPS/ATP IL-1B secretion, AlphaLISA, 16 h; active compounds read low | activity change, % at 57.5 µM; in the data active = activity change below about -50%; inconclusive = mostly about -30% to -49%; note: % is set by controls: 0 for no effect and ±100 for the full control effect
#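 THP-1 cells pretreated 1 hr with compounds (up to 57.5 uM final), then stimulated with LPS (250 ng/mL final) plus ATP (1.25 mM final); secreted IL-1B measured by AlphaLISA after 16 hr, decreased signal indicating inhibition.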
# HepG2 tox = qHTS for Inhibitors of TGF-b: Cytotox Counterscreen; HepG2 CAGA-GFP viability, ATP luminescence, 18 h; 410,000 compounds, 0.76% hits; Potency, µM (highest dose often 46.1 µM), without a hit: top-dose activity change, negative = cytotoxicity, hits mostly cytotoxic; note: potency is the fitted concentration of half-maximal effect
#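 CellTiter-Glo luminescence gave cytotoxicity after 18 hours at 37 degrees C. The cells were HepG2 CAGA-GFP in 1% FBS DMEM, stimulated with 500 pg/mL TGF-beta after compound addition. %Activity was normalised to no-cell wells (complete cell-killing) and DMSO (no toxicity), and curves were fitted and classified.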
# TGFb inhibitor = qHTS for Inhibitors of TGF-b; HepG2 CAGA-GFP TGF-b/SMAD3 reporter, GFP fluorescence, 18 h; TGF-beta stimulated, 500 pg/mL final; 410,000 compounds, 1.2% hits; Potency, µM (highest dose often 46.1 µM), for inactives: at the top dose activity, negative = inhibition, usual class: inhibitors; AID 588855, 2011; note: potency is the fitted concentration of half-maximal effect; % is set by controls: 0 for no effect and ±100 for the full control effect; nearly all actives have a fitted effect of over 65% in size
#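 TGF-beta reporter screen: HEPG2 CAGA-GFP, 1% FBS, 500 pg/mL TGF-beta final, 18 h; per-cell GFP summed per well; curves fitted and categorized by class.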
# DT40 TDP1 CPT = qHTS for Inhibitors of human tyrosyl-DNA phosphodiesterase 1 (TDP1): qHTS in cells in presence of CPT. chicken DT40 Tdp1-/-;hTDP1 cells + 20 nM CPT, ATP luminescence, 48 h. Potency, µM (series often up to 46.2 µM), without a hit: at the highest dose activity change, negative = growth inhibition, hits mostly inhibitors. 420,000 compounds, 12% hits. AID 686979, 2013; note: potency is the fitted concentration of half-maximal effect; % is set by controls: 0 for no effect and ±100 for the full control effect; nearly all actives have a fitted effect of over 55% in size
#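 Chicken DT40 Tdp1-/- cells complemented with human TDP1, 400 cells/well, exposed to compounds plus 20 nM camptothecin for at least 48 h at 37 C; viability read as ATP content by CellTiter-Glo luminescence.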
# DT40 TDP1 no CPT = qHTS for Inhibitors of human tyrosyl-DNA phosphodiesterase 1 (TDP1): qHTS in cells in absence of CPT; Potency, µM (highest dose often 46.2 µM), for the others: at the top dose activity change, negative = growth inhibition, usual class: inhibitors; DT40 Tdp1-/- hTDP1 cells, no CPT, ATP luminescence, 48 h; 420,000 compounds, 15% hits; note: potency is the fitted concentration of half-maximal effect; % is set by controls: 0 for no effect and ±100 for the full control effect; nearly all actives have a fitted effect of over 55% in size
#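 A cellular qHTS used chicken DT40 cells lacking endogenous Tdp1 but carrying stably transfected human TDP1. Compounds were applied without camptothecin, and cell growth kinetics were judged by ATP-dependent luminescence after ≥48 hr.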
# Active calls of the source: *; i = inactive; u = inconclusive; x = not tested or not shown. In the library only some 19% were active in any assay of this set; here they are far more common. Unless noted, calls come from the whole dose curve; as a rule, active = well fitted curve in the direction sought with a large enough effect; inconclusive = small, poorly fitted or top-dose-only effect, or another doubt; inactive = no such curve, though single readings can be large; an effect the other way counts as inactive or inconclusive.
SMILES,S-ASM inh,IL-1B inflam inh,HepG2 tox,TGFb inhibitor,DT40 TDP1 CPT,DT40 TDP1 no CPT
Cc1nc([N+](=O)[O-])c(N2CCN(Cc3ccccc3)CC2)n1Cc1ccccc1,-2.3%,u,-1.4%,0.0%,u,u
Cc1ccc2nc(-c3cc(NC(=O)/C=C/c4ccccc4)ccc3Cl)oc2c1,x,x,-14.7%,2.9%,23.1µM*,16.4µM*
Cc1ccc(C)c(N2CCN(C(=O)CCc3nc(-c4ccc(Cl)cc4)no3)CC2)c1,-8.0%,14.2,-13.4%,-15.1%,7.8%,-4.0%
Cc1nc(-c2ccccc2)sc1C(=O)NN,1.8%,3.7,5.8%,1.1%,-4.0%,-22.5%
CN(C(=O)CSc1nc2ccccc2n1CC(=O)N(C)C1CCCCC1)c1ccc(F)cc1,x,x,-13.7%,-4.8%,u,29.1µM*
CCCCCNS(=O)(=O)c1ccc(N2CCCCS2(=O)=O)cc1,x,x,-12.7%,-17.0%,16.4µM*,18.4µM*
COc1ccc(-c2csc(NC(=O)CN3C(=O)C4CCCCC4C3=O)n2)cc1OC (stereo unspecified),-4.3%,i,0.0%,-11.6%,-1.2%,-27.7%
COCCn1c(C(=O)N2CCCC2)cc2c1C[C@H]1CN(C(=O)c3ccccc3)[C@@](Cc3ccc(F)cc3)(C(=O)OC)[C@@H]21,3.9%,-16.7,-43.1%,u,-13.4%,u
O=C(NCc1ccccn1)c1ccc(Cn2c(=S)[nH]c3ccccc3c2=O)cc1,6.5%,20.4,-14.5%,6.5%,-25.9%,u
CCC(CC)NC(=O)COn1nnc2ccc(S(=O)(=O)N3CCOCC3)cc21,-4.1%,-2.3,0.0%,16.4%,10.3%,-2.7%
COC(=O)c1ccc(N=Cc2c(C(F)(F)F)[nH][nH]c2=O)cc1,-0.5%,-5.5,-5.4%,3.4%,14.4%,-17.8%
CN(C)c1ccc(/C=C/C=N/Nc2nc(N3CCOCC3)nc(N3CCOCC3)n2)cc1,i,-13.8,-1.7%,u,16.4µM*,u
O=C(COC(=O)C1CC2CCCC(C1)C2=O)Nc1cccc(F)c1 (stereo unspecified),1.8%,9.9,-3.4%,u,-9.1%,-13.7%
CC(C)c1ccc(CNc2ccc3c(c2)ncn3C)cc1,-1.6%,0.0,-32.3%,u,23.1µM*,u
CC(=O)c1ccc(NC(=O)C2CC2c2ccccc2)cc1 (stereo unspecified),-0.7%,6.8,-12.1%,14.5%,3.1%,0.7%
CCc1cccc(C)c1NC(=O)CSc1nnc(-c2cc3cc(Br)ccc3o2)n1CC,-9.7%,-24.8,-17.8%,-14.5%,23.1µM*,18.4µM*
COc1ccc(CCNC(=O)c2ccc3c(c2)ncn3-c2ccc(C)cc2C)cc1OC,x,x,-37.5%,u,u,20.6µM*
CCN1CCN(C(CNS(=O)(=O)c2ccc(OC)c(C)c2)c2cccnc2)CC1 (stereo unspecified),9.7%,i,18.8%,11.6%,15.9%,2.2%
CC(=O)Nc1cccc(-n2cc3c(c2-c2ccccc2Cl)c(=O)n(C)c(=O)n3C)c1,x,x,-11.2%,-13.8%,u,u
Nc1nnc(-c2ccc(Cl)c([N+](=O)[O-])c2)s1,-8.8%,15.7,19.5%,14.1%,-22.5%,u
CCOc1ccc2nc(N=NC3=C(O)CC(C)(C)CC3=O)sc2c1,-3.4%,214.5,-16.3%,-10.6%,3.66µM*,4.11µM*
CN1CCCC(OC(=O)/C(C#N)=C/c2ccccc2)C1 (stereo unspecified),2.1%,8.2,-1.3%,-8.8%,-18.2%,3.6%
COc1ccc(-c2noc(N3CCC(C(=O)N4CCN(c5ccccc5F)CC4)CC3)n2)cc1,x,x,-4.2%,2.6%,u,5.17µM*
c1csc(CNc2ncnc3ccc(-c4ccc5c(c4)OCCO5)cc23)c1,-4.6%,x,-51.5%,u,x,x
CCCCc1nnc(NC(=O)Cc2ccc(S(=O)(=O)N3CCOCC3)s2)s1,-0.9%,16.9,-2.6%,4.4%,-4.6%,-6.7%
SMILES,S-ASM inh,IL-1B inflam inh,HepG2 tox,TGFb inhibitor,DT40 TDP1 CPT,DT40 TDP1 no CPT
Cc1ccc2cccc(NC(=O)COc3ccccc3[N+](=O)[O-])c2n1,x,x,-8.4%,-0.7%,-11.5%,-15.5%
CCCOc1ccc(F)cc1-c1cc(C(=O)NC(C)C)[nH]n1,x,22.3,7.5%,5.9%,u,u
Cc1c(NC(=O)c2ccccc2)cc(C(C)C)c(O)c1S(=O)(=O)c1ccc(Cl)cc1,x,x,-24.7%,-8.7%,20.6µM*,u
Cn1c(=O)c2cc(NC(=O)Cc3ccccc3F)ccc2n1C/C=C/c1ccccc1,x,-18.0,-6.0%,3.4%,u,u
C/C(Cn1nnc([N+](=O)[O-])n1)=N\NC(=O)c1ccncc1,1.8%,45.9,-11.1%,-23.1%,16.4µM*,20.6µM*
O=C(Nc1ccc2c(c1)OCCO2)c1cccc(Br)c1,-2.1%,-54.0*,-17.5%,-3.8%,6.7%,-23.0%
Cc1cnc(NC(=O)c2cccs2)s1,-3.2%,-99.1*,-23.1%,-21.6%,-2.4%,-25.0%
C#CCSc1nc(=O)c2cccnc2n1-c1ccc(C)cc1,4.0%,25.8,0.2%,0.9%,5.17µM*,5.8µM*
COc1ccccc1N(C)S(=O)(=O)c1ccc(C(=O)N(C)Cc2ccc(OC(F)F)cc2)cc1,-4.3%,-25.3,-11.3%,u,25.9µM*,23.1µM*
Cc1cccc(C)c1NC(=O)C1(C)CSCC(=O)N1CCCn1ccnc1 (stereo unspecified),x,-10.2,x,x,12.3%,10.4%
O=C(NC1CCCC1)c1cc(S(=O)(=O)N2CCOCC2)c(Cl)cc1Cl,1.0%,-8.5,-99.6%,-27.7%,-10.4%,-21.5%
O=C(C=C1NCCN1)c1ccccc1,2.8%,3.1,3.2%,-4.5%,15.5%,-7.6%
Nc1nonc1N/N=C/c1c(O)ccc2ccccc12,-17.3%,-59.4*,-26.6%,u,31.9%,-54.4%

# Bioassay records (PubChem BioAssay)
